Bioassay records (PubChem)
PrP UTR inh – inhibition of PrP 5' UTR reporter expression; cell-based PrP 5' UTR mRNA reporter, plate reader; inhibition, % (test concentration not listed); 340,000 tested, 0.35% active; in the data active = inhibition above about 52%
TcdB GH inh – TcdB glycohydrolase inhibition; P18177; TcdB glycohydrolase enzymatic assay, plate reader; inhibition, % at 9.99 µM; 350,000 tested, 0.24% active; AID 652162; in the data active = inhibition above about 10%
Vc quorum ag – induces V. cholerae light production without autoinducers | activation, % at 18.7 µM | V. cholerae BH1578 lux reporter, luminescence, 6 h | 350,000 tested, 0.16% active; in the data active = activation mostly above about 9.7%, no sharp cut-off; inconclusive = no clear call, values can overlap the other calls; inactive = mostly below about 3.7%
Yp Topo-I inh – blocks Yersinia pestis topoisomerase I activity | Y. pestis Topo-I cleavage product accumulation, plate reader | activity, % at 10 µM | 360,000 tested, 0.064% active | AID 504884; in the data active = activity above about 50%, passing the limit was not always enough; inconclusive = no clear call, values can overlap the other calls
Mtb UGM inh – inhibitors of M. tuberculosis UDP-galactopyranose mutase | purified UGM, fluorescence polarization probe displacement | inhibition, % at 10 µM | 320,000 tested, 0.06% active | AID 504406; in the data active = inhibition above about 10%, passing the limit was not always enough; inconclusive = no clear call, values can overlap the other calls
PrP UTR cherry – prion 5' UTR mRNA inhibition, cherry-pick retest. shares compounds with PrP UTR inh. cell-based prion protein 5' UTR reporter, plate reader. inhibition, % at 2.5 µM. 1,100 tested, 48% active; in the data active = inhibition above about 54%; inconclusive = no clear call, values can overlap the other calls
Each line names hits and unclear results; the compound was inactive in the other large screens (follow-up assays come after a bar, where shown); ! = not confirmed by another sample. Only some compounds are listed: those with a hit (about 0.65% of all), similar ones and a draw of the others.

COc1ccc(-c2noc(CCCC(=O)O)n2)cc1	PrP UTR inh 56.3 (no result: TcdB GH inh) | PrP UTR cherry inactive
O=C(NCCCNCc1ccccc1)c1ccccn1	PrP UTR inh 61.5! | PrP UTR cherry inactive
C[C@H]1CN([C@@H](C)CO)C(=O)c2cc(NC(=O)CCC(F)(F)F)ccc2O[C@@H]1CN(C)S(=O)(=O)c1ccc(F)cc1	none (no result: PrP UTR inh, Vc quorum ag, Yp Topo-I inh, Mtb UGM inh)
CC(=O)N1CC(=O)N2[C@H](CO)[C@@H](c3ccc(-c4ccc(C#N)cc4)cc3)[C@H]2C1	none (no result: PrP UTR inh, Vc quorum ag, Yp Topo-I inh, Mtb UGM inh)
COc1ccc(OC)c(N/C(C)=C/C(=O)c2ccccc2)c1	none (no result: TcdB GH inh)
COc1ccc(OC)c(N/C=C/C(=O)c2ccccc2)c1	PrP UTR inh 80.8 | PrP UTR cherry 61.0
C[C@H](O)C#Cc1ccc2c(c1)O[C@H](CN(C)Cc1ccccn1)[C@H](C)CN([C@@H](C)CO)S2(=O)=O	none (no result: PrP UTR inh, Vc quorum ag, Yp Topo-I inh, Mtb UGM inh)
Cc1ccc(CN2C(=O)S/C(=C\c3ccccc3OCC(=O)O)C2=O)cc1	PrP UTR inh 81.4 | PrP UTR cherry inactive
CC(=O)c1c(C)[nH]c(C(=O)COC(=O)CCSc2ccccc2)c1C	none
Cc1ccc(NC(=O)/C=C/c2ccco2)nc1	PrP UTR inh 69.5 | PrP UTR cherry 83.9
COc1ccc(C(=O)N/C(=C\c2ccc3c(c2)OCO3)C(=O)N2CCOCC2)cc1	PrP UTR inh 77 | PrP UTR cherry inconclusive
COCC#Cc1ccc([C@@H]2[C@@H](CO)N3CCCCN(S(=O)(=O)c4ccccc4F)C[C@@H]23)cc1	none (no result: PrP UTR inh, Vc quorum ag, Yp Topo-I inh, Mtb UGM inh)
Cc1cc(C(=O)CN2C(=O)c3ccccc3S2(=O)=O)c(C)n1CC1CCCO1 (stereo not given)	PrP UTR inh 87.7 (no result: TcdB GH inh) | PrP UTR cherry 86.2
CC[C@@H](C)[C@H](C(CC(=O)N1CCCC1[C@@H](OC)[C@H](C)C(=O)N[C@H](Cc1ccccc1)c1nccs1)OC)N(C)C(=O)[C@H](NC(=O)[C@@H](C(C)C)N(C)C)C(C)C (stereo not given in full)	PrP UTR inh 56.2 (no result: Mtb UGM inh) | PrP UTR cherry 91.6
CCCn1c(C)cc(C(=O)CN2C(=O)c3ccccc3S2(=O)=O)c1C	none (no result: PrP UTR inh, Mtb UGM inh)
COc1cc(C(=O)N2CCN(c3cc(Cl)ccc3Cl)CC2)cc(OC)c1OC	PrP UTR inh 56, Yp Topo-I inh inconclusive | PrP UTR cherry 88
COc1ccc(C#Cc2ccc3c(c2)[C@@H]2[C@@H](CCN2S(=O)(=O)C2=NC(C)C=N2)[C@H](CO)N3C)cc1 (stereo not given in full)	none (no result: PrP UTR inh, Vc quorum ag, Yp Topo-I inh, Mtb UGM inh)
O=C(NCC(c1cccnc1)N1CCN(c2ccc(F)cc2)CC1)C1CCCCC1 (stereo not given)	PrP UTR inh 69.5 (no result: TcdB GH inh) | PrP UTR cherry inactive
CCOc1ccc(CN2C(=O)c3ccccc3C2=O)cc1C(=O)NC1CC(C)(C)NC(C)(C)C1	PrP UTR inh 85 | PrP UTR cherry inactive
COc1ccc(OC)c(-c2nnc3n2N=C(c2ccc(OC)c(OC)c2)CS3)c1	PrP UTR inh 56 | PrP UTR cherry 83
CNC(=O)Oc1ccc(-c2cn3cc(C)ccc3n2)cc1	PrP UTR inh 57.1 | PrP UTR cherry 53.9
COc1ccc2c3c([nH]c2c1)[C@H](CO)N(C(=O)c1ccccn1)CC31CN(C(=O)C2CC2)C1	none (no result: PrP UTR inh, Vc quorum ag, Yp Topo-I inh, Mtb UGM inh)
COc1ccc(C2=Nn3c(nnc3-c3ccccc3F)SC2)cc1OC1CCCC1	none
CCc1ccc(-c2cc(C(=O)Nn3cnnc3)c3ccccc3n2)cc1	PrP UTR inh 70 | PrP UTR cherry 61
CCN(CC)CCNC(=S)NC(=O)c1cn(-c2ccccc2)nc1-c1ccc(OC)cc1	PrP UTR inh 67 | PrP UTR cherry inactive
Cc1ccc2nc(-c3ccc4c(c3)OCCO4)cn2c1	PrP UTR inh 88.9, TcdB GH inh 25.8 | PrP UTR cherry 78.9
c1ccn2cc(-c3ccc4c(c3)OCCO4)nc2c1	none
Cc1ccc(C(=O)/C=C/Nc2ccccn2)cc1	PrP UTR inh 75.6 (no result: TcdB GH inh) | PrP UTR cherry 61.7
O=C(C[C@@H]1CC[C@@H](NC(=O)Cc2ccccn2)[C@@H](CO)O1)NCCc1ccncc1	none (no result: PrP UTR inh, Vc quorum ag, Yp Topo-I inh, Mtb UGM inh)
O=C1N(c2ccccc2)C[C@@H]2C[C@@H](c3cc4ccccc4o3)N3CCC[C@@]123	PrP UTR inh 58.7 (no result: Mtb UGM inh) | PrP UTR cherry 73.6
CCC(C)(C)n1nnnc1C(c1cccs1)N1CCCCC1 (stereo not given)	PrP UTR inh 52 | PrP UTR cherry inactive
O=C(O)COc1ccccc1/C=C1\SC(=O)N(Cc2ccc(F)cc2)C1=O	none
CCCNC(=O)C[C@H]1CC[C@H]2[C@@H](COC[C@@H](O)CN2CC2CCCCC2)O1	none (no result: PrP UTR inh, Vc quorum ag, Yp Topo-I inh, Mtb UGM inh)
COC(=O)c1cn(-c2ccccc2)nc1-c1ccc(OC)cc1	none
COc1ccc(CN(C)C[C@H]2Oc3ccc(NS(=O)(=O)c4cccs4)cc3CC(=O)N([C@@H](C)CO)C[C@@H]2C)cc1	none (no result: PrP UTR inh, Vc quorum ag, Yp Topo-I inh, Mtb UGM inh)
CCOc1ccc(CN2C(=O)c3ccccc3C2=O)cc1C(=O)Nc1nnc(SCC)s1	none (no result: TcdB GH inh)
O=C(O)c1ccc(Cn2cc(/C=C\[N+](=O)[O-])c3ccccc32)o1	none
Cc1ccc(C(=O)N/C(=C\c2ccc3c(c2)OCO3)C(=O)N2CCOCC2)cc1	none
O=[N+]([O-])c1ccc(O)c(/C=N/Nc2ccccn2)c1	PrP UTR inh 54.1 | PrP UTR cherry 58.3
CCC(=O)N[C@@H]1CC[C@H](CC(=O)NCc2cc(F)cc(F)c2)O[C@H]1CO	none (no result: PrP UTR inh, Vc quorum ag, Yp Topo-I inh, Mtb UGM inh)
COc1c(C)cc(C(=O)C2CCCN(C(=O)c3cccc(-n4cccn4)c3)C2)cc1C (stereo not given)	none (no result: TcdB GH inh)
COc1cc(C(=O)N2CCN(c3cccc(C)c3C)CC2)cc(OC)c1OC	PrP UTR inh 60 | PrP UTR cherry 74
CCOC(=O)C1Oc2ccccc2C(c2ccc(C)cc2)=C1C(=O)OC (stereo not given)	none (no result: Mtb UGM inh)
CCOC(=O)N1CCN(C(=O)C(CC)n2nc(C)c3sc4ccccc4c3c2=O)CC1 (stereo not given)	PrP UTR inh 81.3 (no result: TcdB GH inh) | PrP UTR cherry inactive
C[C@H]1CN([C@@H](C)CO)C(=O)c2cc(C3=CCCC3)cnc2O[C@@H]1CN(C)C(=O)c1ccc2c(c1)OCO2	none (no result: PrP UTR inh, Vc quorum ag, Yp Topo-I inh, Mtb UGM inh)
Cc1cccc(C(=O)NCN2CCN(c3ccccc3C#N)CC2)c1	PrP UTR inh 82 (no result: Mtb UGM inh) | PrP UTR cherry inactive
CC(=O)Nc1ccc(Nc2cc(C)nc3c(-c4ccccc4)cnn23)cc1	PrP UTR inh 60 (no result: TcdB GH inh) | PrP UTR cherry inactive
COc1c(C)cc(C(=O)C2CCCN(C(=O)c3ccc4[nH]ccc4c3)C2)cc1C (stereo not given)	PrP UTR inh 78 | PrP UTR cherry inactive
OCCN1CCN(CC/C=C2/c3ccccc3Sc3ccc(Cl)cc32)CC1	PrP UTR inh 82.4 | PrP UTR cherry inactive
COC(=O)C(CC#Cc1ccc2c(c1)[C@]1(C(=O)N2)[C@H](c2ccc(OCCO)cc2)N2[C@H](c3ccccc3)[C@H](c3ccccc3)OC(=O)[C@H]2[C@@H]1C(=O)N1CCCCCCC1)C(=O)OC	none (no result: PrP UTR inh, Vc quorum ag, Yp Topo-I inh, Mtb UGM inh)
Cc1cc(N)n2ncc(-c3ccccc3)c2n1	none (no result: TcdB GH inh)
CCC1NC(=O)c2cc(S(N)(=O)=O)c(Cl)cc2N1 (stereo not given)	none
